This passage reports AC50 and outcome results from PubChem BioAssay (EPA / NIEHS).

Results filed as inconclusive are left out. The source made the active and inactive calls. How the source made its calls: active means hit-call score of the fitted dose curve at least 0.9, where 1 is the maximum; inconclusive means response in the unintended direction; inactive means score below 0.9.

Sequence of human Peroxisome Proliferator-activated Receptor alpha (PPARa), PPARA (gene 5465) (Q07869 whole entry, looked up): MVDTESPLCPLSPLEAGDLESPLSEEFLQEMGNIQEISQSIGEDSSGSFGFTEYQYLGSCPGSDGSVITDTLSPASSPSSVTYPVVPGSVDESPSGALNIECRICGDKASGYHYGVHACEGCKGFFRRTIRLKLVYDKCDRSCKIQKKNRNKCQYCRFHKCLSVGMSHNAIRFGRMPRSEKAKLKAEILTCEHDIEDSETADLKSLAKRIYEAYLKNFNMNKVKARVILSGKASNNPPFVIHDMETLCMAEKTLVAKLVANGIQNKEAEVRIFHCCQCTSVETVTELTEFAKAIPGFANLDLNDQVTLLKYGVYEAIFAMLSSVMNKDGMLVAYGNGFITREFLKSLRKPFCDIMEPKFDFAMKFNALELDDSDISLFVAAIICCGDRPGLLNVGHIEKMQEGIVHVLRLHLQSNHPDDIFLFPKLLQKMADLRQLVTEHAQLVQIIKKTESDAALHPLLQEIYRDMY

The target in this assay is human Peroxisome Proliferator-activated Receptor alpha (PPARa), PPARA (gene 5465) (UniProt Q07869). The assay is described as follows: ATG_PPARa_TRANS: Attagene TRANS-FACTORIAL HepG2 Assay for human Peroxisome Proliferator-activated Receptor alpha (PPARa) (AID 2283001).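 On AC50: potency for gain of reporter signal over DMSO so agonist or activator.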 The procedure:
ATG_TRANS is a cell-based, multiplexed-readout assay that uses HepG2, a human liver cell line, with measurements taken at 24 hours after chemical dosing in a 24-well plate.ATG_PPARa_TRANS is one of 30 assay component(s) measured or calculated from the ATG_TRANS assay. It is designed to make measurements of mRNA induction, a form of inducible reporter, as detected with fluorescence intensity signals by Reverse transcription polymerase chain reaction (RT-PCR) and Capillary electrophoresis technology.Data from the assay component ATG_PPARa_TRANS was analyzed into 1 assay endpoint. This assay endpoint, ATG_PPARa_TRANS, was analyzed in the positive analysis fitting direction relative to DMSO as the negative control and baseline of activity. Using a type of inducible reporter, measures of mRNA for gain-of-signal activity can be used to understand the reporter gene at the transcription factor-level as they relate to the gene PPARA. Furthermore, this assay endpoint can be referred to as a primary readout, because this assay has produced multiple assay endpoints where this one serves a reporter gene function. To generalize the intended target to other relatable targets, this assay endpoint is annotated to the nuclear receptor intended target family, where the subfamily is non-steroidal.
Human liver HepG2 cells are transiently transfected with multiple reporter transcription units (MRTUs) in 6-well plates using FuGene 6 reagent (Roche; 3 ml FuGene/1 mg DNA). The MRTU constructs are regulated by a cis-regulating element (promoter). […] A major difference between the CIS and TRANS system is that in CIS activities of endogenous TFs are measured, whereas the TRANS assay evaluates changes in activities of exogenous, chimeric NR-Gal4 proteins. […] At the end of 24 hour incubation, total RNA was isolated using TriZol reagent (Invitrogen). The isolated RNA is then reverse-transcribed using oligo(dT) primer and Mo-MLV reverse transcriptase (Invitrogen) with DNAse I (Ambion) treatment for 30 min. The one-tenth of the produced cDNA was amplified by PCR using Taq DNA polymerase (Invitrogen) and two reporter sequence-specific primers. The PCR products were fluorescently labeled by primer extension with 6-arboxyfluorescein (6-FAM) 5'-labeled reporter sequence-specific primer (2 min at 95 C, 20 s at 68 C and 10 min at 72 C) and these products were digested with 5U of HpaI (New England Biolabs) for 2h at 37 C. The fragments were purified using Qiaquick PCR columns (Qiagen), analyzed on an ABI 3130xL genetic analyzer (Applied Biosystems) with peak positions identified by using a set of X-rhodamine (ROX)-labeled MapMarker1000 molecular weight standards (BioVentures). The raw capillary electrophoresis data was processed using Attagraph software (Attagene).
Usually AC50 stands for the concentration giving half of the maximal activity seen. As to `O=C(Nc1cccc(C(F)(F)F)c1)c1cc(Br)cc(Br)c1O`, the AC50 is 1.58 µM (active). `C=CC(C)(CCC=C(C)C)OC(=O)C(C)C` (stereo not given): the compound was classed as inactive. On to `CC(C)c1ccc(C#N)cc1`, for which the compound was classed as inactive. Still for that read-out and setting: as for `COc1ccc(-c2coc3cc(O)ccc3c2=O)cc1`, the entry is “inactive”; as for `N#CCc1ccc(Cl)cc1Cl`, “inactive”; as for `CCc1ccc2c(c1)C(=O)c1ccccc1C2=O`, “inactive”. Same read-out and setting: as for `COc1ccc([C@@H]2CC(=O)c3c(O)cc(O[C@@H]4O[C@H](CO[C@@H]5O[C@@H](C)[C@H](O)[C@@H](O)[C@H]5O)[C@@H](O)[C@H](O)[C@H]4O)cc3O2)cc1OC`, the entry is “inactive”; as for `CCC(C)OC(=O)c1ccc(O)cc1` (stereo not given), “inactive”; as for `OC1OCCOC1O` (stereo not given), “inactive”.

Regarding `CCOc1ccc(N)c([N+](=O)[O-])c1`, the outcome was inactive. The same measure, in the same setting: as for `Nc1cccc(C(F)(F)F)c1`, the entry is “inactive”. In the case of `CCCCCCCCCCCSCC(=O)O`, the half-maximal activity concentration (AC50) is 2.85 µM (active). On to `CC(=O)[C@@]1(O)CC[C@H]2[C@@H]3C[C@H](C)C4=CC(=O)C=C[C@]4(C)[C@@]3(F)[C@@H](O)C[C@@]21C`, for which the compound was called inactive.

Regarding `Nc1ncn([C@@H]2O[C@H](CO)[C@@H](O)[C@H]2O)c(=O)n1`, the compound was called inactive. Still for that read-out and setting: as for `O=C1CC2CC1C1CCCC21` (stereo not given), the entry is “inactive”; as for `CCOc1nc(F)cc2nc(S(=O)(=O)Nc3c(Cl)cccc3C(=O)OC)nn12`, “inactive”. Same read-out and setting: the value for `CCCCOCCOC(=O)COc1nc(Cl)c(Cl)cc1Cl` was “inactive”; that for `CC1=NC(C)OC1C` (stereo not given) was “inactive”; that for `CCCc1ccc(OC)cc1` was “inactive”.

Turning to `c1ccc2c(c1)ccc1ncccc12`, the compound was called inactive. Regarding `N#[N+]c1ccc2c(S(=O)(=O)[O-])cccc2c1O`, the compound was classed as inactive.

As to `CC=CCO`, the call was inactive. With `O=C1C(N(CO)C(=O)NCO)N(CO)C(=O)N1CO` (stereo not given), the result was inactive. For `COc1ccc2nc(N)sc2c1`, the outcome was inactive. Regarding `CCCCCCCC/C=C\CCCCCCCC(=O)OCCO`, the AC50 is 8.71 µM (active). On to `O=C1CCCCCN1SSN1CCCCCC1=O`, for which the compound was classed as inactive. Still for that read-out and setting: as for `Cc1cccc(OCCOc2cccc(C)c2)c1`, the entry is “inactive”; as for `C=CCCCCCCCCC(=O)OCCCC`, “inactive”. For `CC/C=C\C/C=C\C/C=C\CCCCCCCC(=O)O`, the AC50 is 42.3 µM (active).

On to `c1ccc(CNCc2ccccc2)cc1`, for which the outcome was inactive. Consider `C(=CC=Nc1ccccc1)C=CNc1ccccc1`, for which the compound was classed as inactive. Still for that read-out and setting: as for `C=C(C)C(=O)OCCO`, the entry is “inactive”; as for `CCOC(=O)Cc1cccc2ccccc12`, “inactive”. The same measure, in the same setting: the value for `Nc1ccc(Cl)cc1Cl` was “inactive”.

`Cc1ccccc1C`: the call was inactive. For `O=c1[nH]nc(-c2ccc([N+](=O)[O-])o2)o1`, the compound was classed as inactive. Still for that read-out and setting: as for `Cc1cnc(NC(=O)C2=C(O)c3ccccc3S(=O)(=O)N2C)s1`, the entry is “inactive”. The same measure, in the same setting: the value for `CCC(C)C=O` (stereo not given) was “inactive”. The same measure, in the same setting: as for `NC(=O)c1ccccc1O`, the entry is “inactive”. Regarding `CCc1nccnc1C`, the call was inactive.
